# Active and inactive are the calls of the source. How the source made its calls: active means hit-call score of the fitted dose curve at least 0.9, where 1 is the maximum; inactive means score below 0.9.
# Assays:
# [1] = ATG_M_61_CIS: Attagene CIS-FACTORIAL HepG2 Assay for M61 Transcription Factor (Internal Marker) (AID 2282937); details: HepG2 Attagene CIS-FACTORIAL M61 internal marker reporter; actives raise or lower the signal
# In short: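 Human liver HepG2, transient MRTU transfection (cis promoter elements), 24 h compound. Total RNA → oligo(dT) RT → PCR → FAM label → HpaI → CE. Internal background marker; bidirectional fitting, DMSO = baseline.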
# [2] = ATG_EGR_CIS: Attagene CIS-FACTORIAL HepG2 Assay for human Early Growth Response 1 (EGR1) (AID 2282938); details: HepG2 Attagene CIS-FACTORIAL EGR reporter mRNA; actives raise or lower the signal
# In short: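 Transient transfection of human HepG2 with multiple cis-regulated reporter units, chemical exposure 24 h, total RNA isolated. Reverse transcription, PCR, fluorescent labelling and capillary electrophoresis quantify reporter transcripts; activity fitted bidirectionally against DMSO.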
# [3] = ATG_M_19_CIS: Attagene CIS-FACTORIAL HepG2 Assay for M19 Transcription Factor (Internal Marker) (AID 2282939); details: HepG2 Attagene CIS-FACTORIAL M19 internal marker reporter; actives raise or lower the signal
# In short: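 HepG2 cells transiently transfected with cis-regulated multiplexed reporter units, dosed 24 h. Reporter mRNA quantified by RT-PCR and capillary electrophoresis; internal background marker fitted bidirectionally versus DMSO.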
# [4] = ATG_ERE_CIS: Attagene CIS-FACTORIAL HepG2 Assay for Estrogen Response Element (ERE) (AID 2282940); details: HepG2 ERE cis-reporter, Attagene RNA transcript; actives raise or lower the signal
# In short: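 HepG2 cells transiently transfected with multiplexed cis-element reporter units, measuring endogenous transcription factor activity; ERE reporter mRNA quantified after 24 h exposure by RT-PCR, fluorescent labelling, HpaI digestion and capillary electrophoresis. Bidirectional change versus DMSO.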
# [5] = ATG_Ets_CIS: Attagene CIS-FACTORIAL HepG2 Assay for human Erythroblast Transformation Specific (ETS) (AID 2282941); details: HepG2 ETS cis-reporter transcription, actives raise or lower the signal
# In short: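 After transient cis-reporter transfection, HepG2 cells receive test chemical for 24 h. Reporter mRNA levels, measured by RT-PCR and capillary electrophoresis fluorescence, are analysed bidirectionally relative to the DMSO baseline.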
# [6] = target: Hepatocyte nuclear factor 3-beta (Homo sapiens) (UniProt Q9Y261); assay: ATG_FoxA2_CIS: Attagene CIS-FACTORIAL HepG2 Assay for human Forkhead box A2 (FOXA2) (AID 2282942); details: HepG2 cis-reporter transcription factor activity, 24 h; actives raise or lower the signal
# Hepatocyte nuclear factor 3-beta (Homo sapiens), sequence (Q9Y261 whole entry, looked up): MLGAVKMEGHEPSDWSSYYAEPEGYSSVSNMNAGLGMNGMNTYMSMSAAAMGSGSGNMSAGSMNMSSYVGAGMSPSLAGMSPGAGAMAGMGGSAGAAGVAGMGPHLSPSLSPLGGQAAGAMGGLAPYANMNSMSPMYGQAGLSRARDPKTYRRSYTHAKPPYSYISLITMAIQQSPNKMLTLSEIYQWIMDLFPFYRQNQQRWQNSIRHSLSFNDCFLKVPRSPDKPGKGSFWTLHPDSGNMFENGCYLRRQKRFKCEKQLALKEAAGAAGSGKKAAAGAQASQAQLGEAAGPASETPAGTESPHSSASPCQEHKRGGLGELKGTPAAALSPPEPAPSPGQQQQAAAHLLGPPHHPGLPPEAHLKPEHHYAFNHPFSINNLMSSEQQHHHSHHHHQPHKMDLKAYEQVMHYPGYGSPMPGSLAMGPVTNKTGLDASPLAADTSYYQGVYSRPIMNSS
# In short: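 Transient MRTU transfection of HepG2 liver cells; 24 h treatment; total RNA → oligo(dT) RT → PCR → FAM primer extension → HpaI cut → CE. Bidirectional fit vs DMSO.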
# [7] = ATG_FoxO_CIS: Attagene CIS-FACTORIAL HepG2 Assay for human Forkhead box O (FoxO) (AID 2282943); details: HepG2 Attagene cis-reporter, FoxO element, mRNA; actives raise or lower the signal
# In short: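 Transfected HepG2 reporter cells exposed to test chemical for 24 h; reporter RNA measured by reverse transcription, PCR and fluorescent capillary electrophoresis; curves fitted for increases and decreases against DMSO.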
# [8] = ATG_GATA_CIS: Attagene CIS-FACTORIAL HepG2 Assay for human GATA Binding Protein (AID 2282944); details: HepG2 GATA cis-element reporter, Attagene multiplex mRNA; actives raise or lower the signal
# In short: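 HepG2 cells transiently transfected with multiplexed cis-element reporter units measure endogenous GATA activity; after 24 h compound exposure, reporter mRNA quantified by RT-PCR and capillary electrophoresis. Changes fitted in both directions vs DMSO.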
# [9] = ATG_GLI_CIS: Attagene CIS-FACTORIAL HepG2 Assay for human Zinc Finger Protein GLI1 (AID 2282945); details: HepG2, Attagene cis-factorial reporter mRNA, GLI element; actives raise or lower the signal
# In short: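 Transiently transfected HepG2 cells report endogenous transcription factor activity via cis-element-driven reporter units. After 24 h compound exposure, reporter mRNA was measured by RT-PCR with capillary electrophoresis; bidirectional fitting against DMSO baseline.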
# [10] = ATG_GRE_CIS: Attagene CIS-FACTORIAL HepG2 Assay for human Glucocorticoid Response Elements (GRE) (AID 2282947); details: HepG2 GRE cis-reporter, Attagene multiplex mRNA; actives raise or lower the signal
# In short: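 Endogenous transcription factor activity is read through cis-element reporter constructs transiently transfected into HepG2 cells. After 24 h treatment, labelled RT-PCR products are resolved by capillary electrophoresis; DMSO sets baseline for bidirectional curve fitting.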
# [11] = ATG_ISRE_CIS: Attagene CIS-FACTORIAL HepG2 Assay for human Interferon Regulatory Factor 1 (IRF1) binding to an Interferon-Stimulated Response Element (ISRE) (AID 2282948); details: HepG2 ISRE cis-reporter (Attagene), mRNA transcription readout; actives raise or lower the signal
# In short: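 Quantitation relies on labelled RT-PCR fragments separated by capillary electrophoresis. Human HepG2 cells bearing cis-promoter reporter constructs were treated 24 h; DMSO served as baseline for bidirectional fitting.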
# [12] = ATG_M_32_CIS: Attagene CIS-FACTORIAL HepG2 Assay for M32 Transcription Factor (Internal Marker) (AID 2282949); details: HepG2 Attagene cis-factorial M32 reporter, mRNA; actives raise or lower the signal;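 further: background control marker of the multiplexed CIS panel rather than a real target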
# In short: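 Following 24 h chemical exposure of HepG2 cells transiently expressing cis-promoter reporter constructs, reporter transcript levels were determined by RT-PCR with fluorescent labelling and capillary electrophoresis, then fitted bidirectionally against DMSO.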
# [13] = ATG_M_06_CIS: Attagene CIS-FACTORIAL HepG2 Assay for M06 Transcription Factor (Internal Marker) (AID 2282950); details: HepG2 Attagene CIS-FACTORIAL M06 internal marker reporter; actives raise or lower the signal
# In short: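 Internal background marker within multiplexed cis-reporter HepG2 system. Cells transiently transfected, dosed 24 h; reporter mRNA measured by RT-PCR, HpaI digestion and capillary electrophoresis. Bidirectional fit relative to DMSO.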
# [14] = target: Hypoxia-inducible factor 1-alpha (Homo sapiens) (UniProt Q16665); assay: ATG_HIF1a_CIS: Attagene CIS-FACTORIAL HepG2 Assay for human Hypoxia Inducible Factor 1 (HIF1A) (AID 2282951); details: HepG2 Attagene cis-factorial HIF1a reporter transcription; actives raise or lower the signal
# Hypoxia-inducible factor 1-alpha (Homo sapiens), sequence (Q16665 whole entry, looked up, the tested form may be a part): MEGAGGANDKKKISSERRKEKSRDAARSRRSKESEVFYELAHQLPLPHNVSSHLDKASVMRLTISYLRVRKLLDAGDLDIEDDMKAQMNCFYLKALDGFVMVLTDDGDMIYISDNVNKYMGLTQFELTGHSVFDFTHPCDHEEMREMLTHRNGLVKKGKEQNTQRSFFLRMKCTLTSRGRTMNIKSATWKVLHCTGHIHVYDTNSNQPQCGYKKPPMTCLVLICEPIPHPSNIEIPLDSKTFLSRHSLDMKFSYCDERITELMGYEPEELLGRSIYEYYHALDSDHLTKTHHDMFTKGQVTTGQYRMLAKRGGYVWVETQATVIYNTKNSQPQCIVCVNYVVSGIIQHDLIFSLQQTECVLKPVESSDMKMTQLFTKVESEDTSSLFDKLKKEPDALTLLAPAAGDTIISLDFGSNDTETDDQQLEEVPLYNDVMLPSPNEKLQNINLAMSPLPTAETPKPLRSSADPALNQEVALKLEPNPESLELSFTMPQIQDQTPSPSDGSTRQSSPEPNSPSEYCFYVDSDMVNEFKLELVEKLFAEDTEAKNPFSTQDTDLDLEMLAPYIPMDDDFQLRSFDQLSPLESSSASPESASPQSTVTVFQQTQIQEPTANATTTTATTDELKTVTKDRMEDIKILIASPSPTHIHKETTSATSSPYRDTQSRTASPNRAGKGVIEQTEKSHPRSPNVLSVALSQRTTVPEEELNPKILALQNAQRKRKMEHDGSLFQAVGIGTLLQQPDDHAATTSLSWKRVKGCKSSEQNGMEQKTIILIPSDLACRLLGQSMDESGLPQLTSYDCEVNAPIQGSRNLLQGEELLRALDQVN
# In short: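 Transient MRTU transfection of human HepG2 liver cells, 24 h compound treatment, then total RNA isolation, oligo(dT) reverse transcription, PCR amplification, fluorescent labelling and capillary electrophoresis of reporter fragments. Gain or loss relative to DMSO.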
# [15] = target: Heat shock factor protein 1 (Homo sapiens) (UniProt Q00613); assay: ATG_HSE_CIS: Attagene CIS-FACTORIAL HepG2 Assay for human Heat Shock Transcription Factor 1 (HSE) (AID 2282953); details: HepG2 HSE cis-reporter, Attagene RNA transcription; actives raise or lower the signal
# Heat shock factor protein 1 (Homo sapiens), sequence (Q00613 whole entry, looked up): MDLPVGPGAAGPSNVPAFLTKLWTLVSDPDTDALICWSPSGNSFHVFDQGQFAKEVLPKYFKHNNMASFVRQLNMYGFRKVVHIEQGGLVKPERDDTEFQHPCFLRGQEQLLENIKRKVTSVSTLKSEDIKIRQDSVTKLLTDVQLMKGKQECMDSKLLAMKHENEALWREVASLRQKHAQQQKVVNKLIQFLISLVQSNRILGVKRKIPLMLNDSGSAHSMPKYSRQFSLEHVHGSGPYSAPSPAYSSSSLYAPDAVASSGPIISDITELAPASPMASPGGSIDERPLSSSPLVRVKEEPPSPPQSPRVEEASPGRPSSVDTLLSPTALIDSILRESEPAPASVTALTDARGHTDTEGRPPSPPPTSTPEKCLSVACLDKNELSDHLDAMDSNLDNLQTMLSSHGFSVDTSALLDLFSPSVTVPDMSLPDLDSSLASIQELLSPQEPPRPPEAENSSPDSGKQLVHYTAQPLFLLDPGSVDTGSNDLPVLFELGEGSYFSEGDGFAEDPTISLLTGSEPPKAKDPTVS
# In short: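 HepG2 cells transfected with cis-promoter reporter units sensing endogenous transcription factor activity; reporter mRNA quantified 24 h post-dose by RT-PCR and capillary electrophoresis of 6-FAM-labelled products. Bidirectional fitting against DMSO.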
# [16] = ATG_MRE_CIS: Attagene CIS-FACTORIAL HepG2 Assay for human Metal Responsive Element (MRE) (AID 2282954); details: HepG2 MRE cis-reporter transcription, Attagene multiplex; actives raise or lower the signal
# In short: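 Fluorescent reporter fragments separated by capillary electrophoresis give mRNA induction for the MRE unit after 24 h treatment of transfected HepG2 cells. Endogenous transcription-factor activity is read; DMSO serves as negative control and baseline.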
# [17] = ATG_PBREM_CIS: Attagene CIS-FACTORIAL HepG2 Assay for human Phenobarbital-responsive Enhancer Module (PBREM) (AID 2282955); details: HepG2 PBREM cis-reporter, Attagene multiplexed transcription; actives raise or lower the signal
# In short: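 Endogenous transcription factors in human liver HepG2 cells drive a PBREM cis-element reporter, whose transcript level after 24 h treatment is quantified by RT-PCR with capillary electrophoresis; activity fitted in both directions against DMSO.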
# [18] = target: Bile acid receptor (Homo sapiens) (UniProt Q96RI1); assay: ATG_IR1_CIS: Attagene CIS-FACTORIAL HepG2 Assay for human Nuclear Receptor Subfamily 1 Group H Member 4 (NR1H4), IR1 submotif (AID 2282946); details: IR1 reporter transcription, actives raise or lower the signal
# Bile acid receptor (Homo sapiens), sequence (Q96RI1 whole entry, looked up): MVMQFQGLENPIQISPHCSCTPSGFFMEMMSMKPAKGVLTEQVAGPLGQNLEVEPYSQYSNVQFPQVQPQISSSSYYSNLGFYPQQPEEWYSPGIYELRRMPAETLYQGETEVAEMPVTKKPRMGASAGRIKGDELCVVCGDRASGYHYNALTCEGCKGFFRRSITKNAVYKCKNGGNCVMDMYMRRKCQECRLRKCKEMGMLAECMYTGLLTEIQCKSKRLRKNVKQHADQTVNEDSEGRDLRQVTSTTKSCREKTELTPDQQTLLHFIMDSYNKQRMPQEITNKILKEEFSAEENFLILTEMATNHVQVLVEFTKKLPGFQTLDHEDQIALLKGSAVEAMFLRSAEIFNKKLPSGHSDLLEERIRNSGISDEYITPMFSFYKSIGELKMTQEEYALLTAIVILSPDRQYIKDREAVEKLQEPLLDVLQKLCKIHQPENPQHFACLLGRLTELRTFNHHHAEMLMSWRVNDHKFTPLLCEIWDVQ
# In short: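 HepG2 cells transiently transfected with multiple cis-promoter-driven reporter units to measure endogenous transcription factor activity; 24 h exposure. Reporter mRNA read by RT-PCR, FAM labelling, HpaI digestion and capillary electrophoresis. Bidirectional fit versus DMSO.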
# [19] = target: Hepatocyte nuclear factor 6 (Homo sapiens) (UniProt Q9UBC0); assay: ATG_HNF6_CIS: Attagene CIS-FACTORIAL HepG2 Assay for human Hepatocyte Nuclear Factor 6 (HNF6) (AID 2282952); details: HepG2 Attagene cis-factorial HNF6 reporter transcription; actives raise or lower the signal
# Hepatocyte nuclear factor 6 (Homo sapiens), sequence (Q9UBC0 whole entry, looked up): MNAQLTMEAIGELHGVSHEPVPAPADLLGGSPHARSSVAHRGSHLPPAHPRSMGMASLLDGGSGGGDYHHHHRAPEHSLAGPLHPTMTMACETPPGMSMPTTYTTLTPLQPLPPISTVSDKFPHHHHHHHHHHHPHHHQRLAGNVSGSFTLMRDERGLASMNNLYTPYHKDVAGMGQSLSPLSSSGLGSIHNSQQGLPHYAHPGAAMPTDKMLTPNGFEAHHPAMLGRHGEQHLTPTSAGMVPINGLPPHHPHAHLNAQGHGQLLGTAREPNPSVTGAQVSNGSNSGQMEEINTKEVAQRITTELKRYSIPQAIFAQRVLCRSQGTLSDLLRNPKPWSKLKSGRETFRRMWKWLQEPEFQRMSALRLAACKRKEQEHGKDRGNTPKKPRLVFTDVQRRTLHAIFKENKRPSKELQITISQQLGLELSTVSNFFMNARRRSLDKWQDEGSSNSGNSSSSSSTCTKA
# In short: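 Cells are HepG2 carrying transiently transfected cis-promoter reporter units. Treatment lasts 24 h, after which reporter transcripts are reverse-transcribed, amplified, FAM-labelled and sized by capillary electrophoresis. DMSO serves as baseline.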
compound,measurement,setting,value
CCCCC/C=C\CCC=O,outcome,[1],inactive
same,outcome,[2],inactive
same,outcome,[3],inactive
same,outcome,[4],inactive
same,outcome,[5],inactive
same,outcome,[6],inactive
same,outcome,[7],inactive
same,outcome,[8],inactive
same,outcome,[9],inactive
same,outcome,[10],inactive
same,outcome,[11],inactive
same,outcome,[12],inactive
same,outcome,[13],inactive
same,outcome,[14],inactive
same,outcome,[15],inactive
same,outcome,[16],inactive
same,outcome,[17],inactive
O=Cc1ccc(CO)o1,outcome,[1],inactive
same,outcome,[2],inactive
same,outcome,[4],inactive
same,outcome,[5],inactive
same,outcome,[6],inactive
same,outcome,[7],inactive
same,outcome,[8],inactive
same,outcome,[9],inactive
same,outcome,[18],inactive
same,outcome,[10],inactive
same,outcome,[11],inactive
same,outcome,[12],inactive
same,outcome,[13],inactive
same,outcome,[14],inactive
same,outcome,[19],inactive
same,outcome,[15],inactive
same,outcome,[16],inactive
same,outcome,[17],inactive
CC/C=C\C/C=C\C/C=C\CCCCCCCC(=O)O,outcome,[1],inactive
same,AC50,[2],103 µM (active)
same,outcome,[3],inactive
same,outcome,[4],inactive
same,outcome,[5],inactive
same,outcome,[6],inactive
same,outcome,[7],inactive
same,outcome,[8],inactive
same,outcome,[9],inactive
same,outcome,[18],inactive
same,AC50,[11],69 µM (active)
same,outcome,[12],inactive
same,outcome,[13],inactive
same,outcome,[14],inactive
same,outcome,[19],inactive
same,AC50,[15],188 µM (active)
same,AC50,[16],140 µM (active)
same,outcome,[17],inactive
Cc1ccc(C2OC[C@@H]3OC(c4ccc(C)cc4)O[C@H]([C@H](O)CO)[C@@H]3O2)cc1 (stereo partly drawn),outcome,[1],inactive
same,outcome,[2],inactive
same,outcome,[3],inactive
same,outcome,[4],inactive
same,outcome,[5],inactive
same,outcome,[6],inactive
same,outcome,[7],inactive
same,outcome,[8],inactive
same,outcome,[9],inactive
same,outcome,[18],inactive
same,outcome,[10],inactive
same,outcome,[11],inactive
same,outcome,[13],inactive
same,outcome,[14],inactive
same,outcome,[19],inactive
same,outcome,[15],inactive
same,outcome,[16],inactive
C=CC(C)(CCC=C(C)C)OC(=O)C(C)C (stereo not drawn),outcome,[1],inactive
same,outcome,[2],inactive
same,outcome,[3],inactive
same,AC50,[4],32.1 µM (active)
same,outcome,[5],inactive
same,outcome,[6],inactive
same,outcome,[7],inactive
same,outcome,[8],inactive
same,outcome,[9],inactive
same,outcome,[10],inactive
same,outcome,[11],inactive
same,outcome,[12],inactive
same,outcome,[13],inactive
same,outcome,[14],inactive
same,outcome,[19],inactive
same,outcome,[15],inactive
same,outcome,[16],inactive
O=C1CCCN1CCO,outcome,[1],inactive
same,outcome,[2],inactive
same,outcome,[3],inactive
same,outcome,[4],inactive
same,outcome,[5],inactive
same,outcome,[6],inactive
same,outcome,[7],inactive
same,outcome,[8],inactive
same,outcome,[9],inactive
same,outcome,[10],inactive
same,outcome,[11],inactive
same,outcome,[12],inactive
same,outcome,[13],inactive
same,outcome,[14],inactive
same,outcome,[15],inactive
same,outcome,[16],inactive
same,outcome,[17],inactive
CC(=O)[C@H]1[C@H](C#N)C[C@H]2[C@@H]3CC=C4C[C@@H](O)CC[C@]4(C)[C@H]3CC[C@@]21C,outcome,[1],inactive
same,outcome,[2],inactive
same,outcome,[3],inactive
same,outcome,[4],inactive
same,outcome,[6],inactive
same,outcome,[7],inactive
same,outcome,[8],inactive
same,outcome,[9],inactive
same,outcome,[18],inactive
same,outcome,[10],inactive
same,outcome,[12],inactive
same,outcome,[13],inactive
same,outcome,[19],inactive
same,outcome,[15],inactive
CC(C)(Oc1ccc(C2CC2(Cl)Cl)cc1)C(=O)O (stereo not drawn),outcome,[1],inactive
same,outcome,[3],inactive
same,outcome,[4],inactive
same,outcome,[5],inactive
same,outcome,[6],inactive
same,outcome,[7],inactive
same,outcome,[8],inactive
same,outcome,[9],inactive
same,outcome,[10],inactive
same,outcome,[11],inactive
same,outcome,[12],inactive
same,outcome,[13],inactive
same,outcome,[14],inactive
same,outcome,[19],inactive
same,outcome,[15],inactive
same,outcome,[16],inactive
same,outcome,[17],inactive
CCCCCCCCCCC=CC#N,outcome,[1],inactive
same,outcome,[2],inactive
same,outcome,[3],inactive
same,outcome,[4],inactive
same,outcome,[5],inactive
same,outcome,[6],inactive
same,outcome,[7],inactive
same,outcome,[8],inactive
same,outcome,[9],inactive
same,outcome,[18],inactive
same,outcome,[11],inactive
same,outcome,[12],inactive
same,outcome,[13],inactive
same,outcome,[14],inactive
same,outcome,[19],inactive
same,outcome,[16],inactive
same,outcome,[17],inactive
O=C(Nc1ccccc1SSc1ccccc1NC(=O)c1ccccc1)c1ccccc1,outcome,[1],inactive
same,outcome,[2],inactive
same,outcome,[4],inactive
same,outcome,[5],inactive
same,outcome,[6],inactive
same,outcome,[7],inactive
same,outcome,[8],inactive
same,AC50,[9],100 µM (active)
same,outcome,[10],inactive
same,outcome,[12],inactive
same,outcome,[13],inactive
same,outcome,[14],inactive
same,outcome,[19],inactive
same,AC50,[15],47.1 µM (active)
same,outcome,[16],inactive
same,outcome,[17],inactive
